Each structure is given as a SMILES string. Calls of active or inactive are those of the source.

Assay [1] concerns PRMT1 (protein arginine N-methyltransferase 1). Nature of the assay: PRMT1 binders on small-molecule microarrays, primary screen, biochemical, small-molecule microarray, 635 nm fluorescence (AID 1088).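 Further: binding of Prmt1 protein to compounds spotted on small-molecule microarray slides.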 The conditions noted are these: small-molecule microarray binding, higher = more signal.
Assay [2] can be described thus: yeast growth modulation, basal conditions, primary screen, YJM789 clinical isolate, OD600, 24 h (AID 1089).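 Further: growth of clinical yeast isolate S. cerevisiae YJM 789 seeded 1000 cells per well; test concentration not given here.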 The conditions noted are these: S. cerevisiae YJM789 growth, higher = more signal, called active from +8 up or from −8 down.
Assay [3] in a line: fission yeast growth modulation, primary screen, strain 972, OD600, 24 h, no modulator (AID 1090).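 Further: basal condition with compound alone and no growth modifier present; test concentration not given here.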 The conditions noted are these: S. pombe 972 growth, higher = more signal, called active from +8 up or from −8 down.
Assay [4] can be described thus: S. cerevisiae growth modulation with rapamycin, primary screen, strain BY4716, OD600, 96 h (AID 1091). Further: test concentration not given here. The conditions noted are these: higher = more signal, called active from +8 up or from −8 down.
In assay [5] the target is Torsin-1A-interacting protein 2 (Homo sapiens) (UniProt Q8NFQ8). Nature of the assay: LULL1 binders on small-molecule microarray, primary screen, cell lysate, human LULL1 lysate, 635/667 nm fluorescence (AID 1092).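 Further: probe is lysate of COS7 cells overexpressing human LULL1; score merges per-feature 667 nm fluorescence with signal-to-noise.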 The conditions noted are these: hLULL1 lysate binding, 635 nm fluorescence, higher = more signal.
Sequence of Torsin-1A-interacting protein 2 (Homo sapiens) (Q8NFQ8 whole entry, looked up): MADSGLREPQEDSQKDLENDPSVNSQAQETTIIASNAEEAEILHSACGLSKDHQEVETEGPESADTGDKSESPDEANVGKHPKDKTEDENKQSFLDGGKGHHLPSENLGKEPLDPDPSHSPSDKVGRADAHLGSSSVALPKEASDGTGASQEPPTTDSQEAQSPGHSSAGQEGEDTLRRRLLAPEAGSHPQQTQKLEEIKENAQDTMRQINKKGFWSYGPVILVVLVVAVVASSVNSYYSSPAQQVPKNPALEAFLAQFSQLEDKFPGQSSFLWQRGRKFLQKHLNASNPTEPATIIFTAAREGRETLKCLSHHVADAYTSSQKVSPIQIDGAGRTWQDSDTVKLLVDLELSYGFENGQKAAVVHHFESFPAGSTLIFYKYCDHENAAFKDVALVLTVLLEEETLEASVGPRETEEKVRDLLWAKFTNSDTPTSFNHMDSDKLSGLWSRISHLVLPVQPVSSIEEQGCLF
Assay [6] in a line: E. coli growth modulation, two-sided OD650, primary screen, E. coli filamentation project, strain DRC41, 24 h (AID 1093).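 Further: MC1000 strain lacking acrAB efflux and sulA so SOS filamentation is blocked; test concentration not given here.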 The conditions noted are these: OD650, 24 h, higher = more signal, called active from +8 up or from −8 down.
Assay [7] is described as follows: small-molecule microarray binders of probe aLefty2, primary screen, biochemical, biotinylated probe, 635/667 nm fluorescence (AID 1094).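 Further: score merges spot fluorescence near 667 nm with spot signal-to-noise ratio.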 The conditions noted are these: higher = more signal.
Assay [8] relates to Noggin (protein binding on small-molecule microarray). As to the kind of experiment: Noggin binders on small-molecule microarray, primary screen, biochemical, 635/667 nm fluorescence (AID 1095).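 Further: score merges 667 nm feature fluorescence with signal to noise over triplicate slides.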 The conditions noted are these: 635 nm fluorescence, higher = more signal.
The target in assay [9] is Neurogenic locus notch homolog protein 3 (Homo sapiens) (UniProt Q9UM47). Nature of the assay: NOTCH3 binders on small-molecule microarray, primary screen, biochemical, 635/667 nm fluorescence (AID 1096). The conditions noted are these: NOTCH3 binding, 635 nm fluorescence, higher = more signal.
Sequence of Neurogenic locus notch homolog protein 3 (Homo sapiens) (Q9UM47 whole entry, looked up): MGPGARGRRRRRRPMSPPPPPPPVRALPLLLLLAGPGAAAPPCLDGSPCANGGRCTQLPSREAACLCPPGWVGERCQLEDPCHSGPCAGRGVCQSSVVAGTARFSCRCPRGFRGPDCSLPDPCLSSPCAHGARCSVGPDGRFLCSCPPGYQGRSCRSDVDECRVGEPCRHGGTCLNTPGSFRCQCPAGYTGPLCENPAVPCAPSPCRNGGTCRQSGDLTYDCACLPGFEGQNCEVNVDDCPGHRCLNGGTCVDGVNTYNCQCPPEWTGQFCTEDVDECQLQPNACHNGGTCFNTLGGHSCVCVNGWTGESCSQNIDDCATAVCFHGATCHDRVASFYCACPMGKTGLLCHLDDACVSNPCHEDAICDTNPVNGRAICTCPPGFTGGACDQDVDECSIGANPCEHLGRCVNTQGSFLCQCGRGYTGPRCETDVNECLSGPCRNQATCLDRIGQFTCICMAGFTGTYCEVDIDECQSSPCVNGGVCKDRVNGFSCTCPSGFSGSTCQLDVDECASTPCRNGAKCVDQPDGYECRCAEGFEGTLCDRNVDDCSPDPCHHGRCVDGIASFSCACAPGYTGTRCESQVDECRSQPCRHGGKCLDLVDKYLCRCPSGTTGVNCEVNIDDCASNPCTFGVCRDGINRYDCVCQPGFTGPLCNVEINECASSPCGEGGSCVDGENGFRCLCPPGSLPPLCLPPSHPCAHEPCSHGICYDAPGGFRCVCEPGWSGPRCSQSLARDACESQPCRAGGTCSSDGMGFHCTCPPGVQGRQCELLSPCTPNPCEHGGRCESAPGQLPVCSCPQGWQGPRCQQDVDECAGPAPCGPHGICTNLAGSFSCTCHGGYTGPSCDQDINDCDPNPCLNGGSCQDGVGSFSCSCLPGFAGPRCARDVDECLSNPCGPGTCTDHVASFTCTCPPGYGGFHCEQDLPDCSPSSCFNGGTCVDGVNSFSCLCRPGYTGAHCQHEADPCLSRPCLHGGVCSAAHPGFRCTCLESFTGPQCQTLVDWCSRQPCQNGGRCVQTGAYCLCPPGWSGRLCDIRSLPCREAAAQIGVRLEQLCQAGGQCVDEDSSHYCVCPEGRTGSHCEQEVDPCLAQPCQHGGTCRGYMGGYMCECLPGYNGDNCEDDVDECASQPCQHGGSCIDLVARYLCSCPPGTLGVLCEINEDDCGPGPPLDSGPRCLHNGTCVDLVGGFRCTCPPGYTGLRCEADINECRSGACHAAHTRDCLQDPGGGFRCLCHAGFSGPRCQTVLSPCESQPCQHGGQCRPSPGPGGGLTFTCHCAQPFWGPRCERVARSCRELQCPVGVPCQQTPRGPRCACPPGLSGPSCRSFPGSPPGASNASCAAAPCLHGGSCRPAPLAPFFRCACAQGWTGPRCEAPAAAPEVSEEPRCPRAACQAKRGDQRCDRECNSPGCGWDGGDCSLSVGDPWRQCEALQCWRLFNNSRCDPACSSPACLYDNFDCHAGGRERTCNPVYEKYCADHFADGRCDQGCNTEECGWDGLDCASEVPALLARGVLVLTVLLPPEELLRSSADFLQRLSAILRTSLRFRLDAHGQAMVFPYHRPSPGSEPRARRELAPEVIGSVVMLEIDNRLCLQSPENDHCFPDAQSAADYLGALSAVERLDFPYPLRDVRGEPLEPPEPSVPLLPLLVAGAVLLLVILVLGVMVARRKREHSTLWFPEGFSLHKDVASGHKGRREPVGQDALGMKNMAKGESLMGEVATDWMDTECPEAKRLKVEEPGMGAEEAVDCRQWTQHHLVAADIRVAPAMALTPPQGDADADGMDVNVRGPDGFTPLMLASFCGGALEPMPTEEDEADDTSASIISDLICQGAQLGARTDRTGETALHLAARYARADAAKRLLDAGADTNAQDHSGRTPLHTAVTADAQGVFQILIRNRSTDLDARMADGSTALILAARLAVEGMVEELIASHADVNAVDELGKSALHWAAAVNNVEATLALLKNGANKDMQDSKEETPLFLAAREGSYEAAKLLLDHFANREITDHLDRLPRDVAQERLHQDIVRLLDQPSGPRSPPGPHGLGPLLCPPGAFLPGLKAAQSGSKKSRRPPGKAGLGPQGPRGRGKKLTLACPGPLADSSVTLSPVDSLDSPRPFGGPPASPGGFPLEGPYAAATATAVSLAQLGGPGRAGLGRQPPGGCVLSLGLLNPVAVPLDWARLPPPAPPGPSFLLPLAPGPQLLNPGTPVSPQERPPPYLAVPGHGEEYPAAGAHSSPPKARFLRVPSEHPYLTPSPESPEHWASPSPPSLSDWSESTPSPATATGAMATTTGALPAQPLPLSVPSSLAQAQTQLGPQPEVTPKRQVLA
Assay [10] in a line: small-molecule microarray binders of probe aEGFR, primary screen, biochemical, biotinylated probe, 635/667 nm fluorescence (AID 1097).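 Further: probe is a biotinylated anti-EGFR antibody binding compounds printed on slides; score combines fluorescence near 667 nm and signal to noise of each spot.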 The conditions noted are these: higher = more signal.

With `CO[C@H]1O[C@H](CO)[C@@H](OC(=O)Nc2ccccc2)[C@@H]2OC(=O)[C@@H](Cc3ccccc3)C/C=C/C[C@H](Cc3ccccc3)C(=O)O[C@@H]12`, the composite z-score in [1] was 1.2; in assay [5], 1.41; in assay [7], 0.142; in [8], -0.0235; in assay [9], -0.151; in [10], -0.0697. Also, the z-score is 0.552 (inactive) in assay [2], -0.0693 (inactive) in [3], 1.04 (inactive) in [4] and 0.386 (inactive) in [6].

Take `[N-]=[N+]=NCc1ccccc1C[C@]1(C(=O)N2CCCCC2)COC(c2ccc(OCCCO)cc2)=N1`: the composite z-score came out at 1.57 in [1]; 1.55 in assay [5]; 0.346 in [7]; 0.683 in assay [8]; 0.202 in assay [9]; 0.306 in assay [10]. Also, the z-score in [2] is 0.504 (inactive); in assay [3], -1.92 (inactive); in assay [4], 34.8 (active); in assay [6], 3.43 (inactive).

For the compound `COc1ccc([Si](C)(C)[C@H]2[C@H](CC(=O)N(CCO)Cc3ccccc3)O[C@@]3(C(=O)N(Cc4ccc(N5C(=O)c6cccc7cccc5c67)cc4)c4ccccc43)[C@@H]2C)cc1`, the composite z-score in assay [1] came out at 1.48; in assay [5] it was 2.15; in assay [7], 0.748; in [8], 1.36; in assay [9] it was 1.12; in [10], 0.0059. Further, the z-score in assay [2] was 0.614 (inactive); in assay [3], 0.685 (inactive); in [4], 2.87 (inactive); in [6], 0.222 (inactive).

In the case of `COc1cc2c(cc1O)C(C)N(Cc1sc3ccccc3c1Cl)CC2` (stereo not given), the composite z-score was -0.77 in [1]; -0.0038 in assay [5]; 0.107 in [7]; -0.417 in [8]; -0.88 in assay [9]; -0.2 in [10]. Further, the z-score in [2] is 0.173 (inactive); in [3] it was -12.3 (active); in assay [4], -1.6 (inactive); in assay [6], 0.566 (inactive).

Consider `Cc1cccc([C@H]2C[C@H]3C(Br)=C[C@@]2(CO)C(=O)[C@]32CO2)c1`, for which the composite z-score is 0.378 in assay [1]; 2.39 in assay [5]; -0.114 in assay [7]; 0.783 in [8]; 0.353 in assay [9]; -0.219 in assay [10]. Moreover, the z-score in assay [2] was -1.54 (inactive); in assay [3], -2.89 (inactive); in assay [4], -0.75 (inactive); in [6], -0.316 (inactive).

Regarding `COc1ccc([Si](C)(C)[C@@H]2[C@@H](CC(=O)N3CCC[C@H]3CO)O[C@]3(C(=O)N(Cc4cccc(N5C(=O)c6cccc7cccc5c67)c4)c4ccccc43)[C@H]2C)cc1`, the composite z-score was 1.34 in assay [1]; 1.48 in assay [5]; -0.0757 in assay [7]; 0.641 in assay [8]; 0.368 in assay [9]; -0.115 in [10]. Further, the z-score in assay [2] is -0.702 (inactive); in assay [3] it was -0.487 (inactive); in [4] it was -0.158 (inactive); in assay [6], 1.55 (inactive).

For `COC(=O)C(CC#Cc1ccc2c(c1)[C@]1(C(=O)N2)[C@H](c2ccc(OCCO)cc2)N2[C@H](c3ccccc3)[C@H](c3ccccc3)OC(=O)[C@H]2[C@@H]1C(N)=O)C(=O)OC`, the composite z-score in [1] was 1.06; in assay [5], 2.03; in assay [7] it was -0.134; in [8], 0.122; in [9], 0.0497; in [10], -0.19. In addition, the z-score in assay [2] was 1.76 (inactive); in assay [3], 1.23 (inactive); in assay [4], 6.23 (inactive); in [6], -0.0446 (inactive).

As to `O=C1OCC=C[C@H]2OC34C=CCN(Cn5nnc6ccccc65)C(=O)[C@H]3N(CCO)C(=O)[C@@H]4[C@@H]12` (stereo not given in full), the composite z-score was 0.551 in assay [1]; 2.55 in [5]; -0.0368 in assay [7]; -1.88 in assay [8]; -0.481 in assay [9]; -0.171 in assay [10]. For the same compound, the z-score was 0.936 (inactive) in assay [2], 0.159 (inactive) in assay [3], 0.294 (inactive) in assay [4] and -0.55 (inactive) in assay [6].

Turning to `C=C(COC)/C(=C/C[C@@H](OC(=O)c1ccncc1)c1ccccc1OCCO)c1cnc2ccccc2c1`, the composite z-score was 1.54 in assay [1]; 2.03 in assay [5]; -0.0304 in assay [7]; 1.95 in assay [8]; 1.02 in [9]; 0.0533 in [10]. For the same compound, the z-score in assay [2] is -0.564 (inactive); in assay [3], -1.61 (inactive); in assay [4] it was 0.698 (inactive); in [6] it was 1.1 (inactive).

Consider `COC(=O)[C@@]1(Cc2ccc(F)cc2)[C@H]2c3cc(C(=O)N4CCCC4)n(CCSCCO)c3C[C@H]2CN1C(=O)c1ccccc1`, for which the composite z-score was -0.665 in assay [1]; 3.54 in [5]; 0.314 in assay [7]; -0.906 in assay [8]; 0.225 in [9]; 0.0726 in assay [10]. The z-score was 0.856 (inactive) in [2], 1.25 (inactive) in [3], 0.727 (inactive) in assay [4] and -0.0319 (inactive) in assay [6].

Turning to `COC(=O)C1(CC(C)C)C=C2C(=C(C)C(=O)C2C)CN1` (stereo not given), the composite z-score in assay [1] is -0.999; in [5], 2.1; in assay [7], 0.374; in assay [8], -0.054; in assay [9] it was 0.379; in assay [10], 0.449. Also, the z-score was -0.355 (inactive) in [2], 0.543 (inactive) in [3], 0.202 (inactive) in assay [4] and -0.698 (inactive) in [6].

As for `COCCOC(=O)N1C(=O)[C@@]2(c3cc(C#CCCO)ccc31)[C@H](C(=O)N1CCN(c3ncccn3)CC1)[C@H]1C(=O)O[C@H](c3ccccc3)[C@H](c3ccccc3)N1[C@@H]2c1ccc(OCCO)cc1`, the composite z-score in [1] was 1.53; in assay [5], 3.11; in assay [7] it was -0.025; in assay [8], 0.86; in assay [9], 1.05; in assay [10] it was 0.0193. Moreover, the z-score is 2.26 (inactive) in assay [2], 1.9 (inactive) in assay [3], 5.64 (inactive) in [4] and -0.466 (inactive) in assay [6].

For the compound `CCOC(=O)C[C@H]1[C@H](OC(=O)Cc2ccc3c(c2)OCO3)[C@@H](NC(=O)CC(C)C)c2cc(OCCCO)ccc2N1C(=O)c1ccc2ccccc2n1`, the composite z-score in assay [1] is 0.516; in [5], 0.452; in assay [7] it was -0.145; in assay [8], 0.988; in assay [9], 0.647; in [10] it was -0.178. In addition, the z-score in [2] is -0.0651 (inactive); in assay [3] it was -0.943 (inactive); in assay [4], -0.0443 (inactive); in [6] it was 0.431 (inactive).

`COC(=O)[C@]1(Cc2ccccc2N=[N+]=[N-])N=C(c2ccc(OCCCO)cc2)O[C@@H]1c1ccccc1CN=[N+]=[N-]`: the composite z-score in [1] is 1.56; in [5], 2.25; in assay [7], 0.021; in assay [8] it was 1.23; in assay [9] it was 0.963; in assay [10] it was 0.0258. For the same compound, the z-score in assay [2] is -0.141 (inactive); in assay [3] it was 0.708 (inactive); in assay [4], 36.8 (active); in assay [6], -0.763 (inactive).

Source of the values: PubChem BioAssay.
